The list is not random: actives were taken first. Their share in the collection is about 1.7%.
ARNT-TACC3 inh – disruptors of ARNT/TACC3 protein interaction, primary screen, biochemical, AlphaScreen, single concentration; Transforming acidic coiled-coil-containing protein 3 (Homo sapiens), Q9Y6A5; AlphaScreen His-ARNT PAS-B/GST-TACC3 binding, luminescence; TACC3 fragment carries E629A point mutation; inhibition, % at 9.99 µM; 390,000 compounds, 0.66% hits;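 active = mean inhibition of replicates at least 50% and at least half of replicates each reaching 50%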;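 also: 0% = complete ARNT plus TACC3 wells and 100% = ARNT alone without TACC3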
aDG glyco up – activators of alpha-DG glycosylation, primary screen, uHTS, Pro5-aDG cells, AlphaScreen; alpha-DG glycosylation AlphaScreen (IIH6); 0% Pro5, 100% B10-LARGE cell signal; activation, % at 10 µM; 360,000 compounds, 0.22% hits;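 active = activation of at least 8% versus controls, or a plate z-score of at least 8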;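 also: Pro5 are CHO cells carrying HIG-tagged alpha-DG that lacks glycosylation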
Vif imaging – HIV Vif self-association inhibitors, primary screen, imaging, HEK293T, single point. HEK293T cells, Vif self-association by quenched fluorescence, 24 h. inhibition, % at 7.49 µM. 340,000 compounds, 0.35% hits; in the data active = inhibition above about 50%, passing the limit was not always enough
N-glyco inh – increase of ERlucT glycosylation luciferase signal, primary screen, N-linked glycosylation inhibitor project, D54 ERlucT cells, luminescence, set 2; AID 588692, 2011; 360,000 compounds, 0.23% hits; reporter increase, % at 12.5 µM; D54 ERlucT glycosylation luciferase reporter, 24 h; percent of 100 nM tunicamycin response;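 active = mean luciferase reporter signal, scaled so untreated is 0 and the glycosylation-blocking control 100, at or above a set limit in every replicate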;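 also: luciferase carries N-glycosylation sites so blocking glycosylation raises the light; 0% = median of neutral control wells and 100% = median of 100 nM tunicamycin wells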
Cardio protect – cardioprotection against H2O2-induced cell death, primary screen, uHTS, H9c2 cells, ATPLite luminescence. H9c2 cardiomyocytes, H2O2 injury protection, 2 h. protection from H2O2 cell death, % at 20 µM. 360,000 compounds, 0.63% hits. AID 588492, 2011;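 active = compounds giving at least 50% protection of heart cells from peroxide-induced death in the single-dose screen, raw or plate-pattern-corrected value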;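 also: 0% = DMSO wells with peroxide and 100% = DMSO wells without peroxide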
The depositor's hits bear a star; . = not tested or not shown.

SMILES	ARNT-TACC3 inh	aDG glyco up	Vif imaging	N-glyco inh	Cardio protect
COc1ccc(Nc2c3ccccc3nc3ccccc23)cc1	7	0	-2	42*	-14
CCn1cc(C(=O)Nc2cccc(NC(C)=O)c2)c2cc(OC)c(OC)cc2c1=O	-1	0	5	3	55*
COC(=O)c1ccc(=O)c2nc3/c(=C/O)c(O)cc(=O)c3[nH]c12	59*	0	2	-4	-2
C[C@@H]1CN([C@H](C)CO)C(=O)c2cc(NS(C)(=O)=O)ccc2O[C@@H](C)CCCCO[C@@H]1CN(C)Cc1ccc(C(=O)O)cc1	0	.	.	.	.
Cc1ccc(-c2cc(C(=O)NNC(=O)c3csc(N4CCOCC4)n3)c3ccccc3n2)cc1	.	0	2	2	22
N#C/C(=C\c1ccc(N2CCOCC2)c([N+](=O)[O-])c1)c1nc2ccccc2[nH]1	0	0	0	-1	62*
C=CC[C@]1(C(=O)NCc2ccccc2)COC(c2ccc(OCCCO)cc2)=N1	3	.	.	.	.
Cc1cc(C)c2c(N)c3cccc(C)c3nc2n1	12	0	.	104*	7
COc1cc(OC)cc(C(=O)NNC(=O)CCc2nc3ccccc3c(=O)[nH]2)c1	2	0	-4	0	56*
O=[N+]([O-])c1cc(S(=O)(=O)C(F)(F)F)ccc1Sc1nc2ccccc2[nH]1	3	-1	11	68*	-35
Nc1c(C(=O)Nc2nc3ccccc3s2)sc2nc(-c3cccs3)ccc12	21	0	154*	13	-39
CNC[C@@H]1Oc2ccc(NC(=O)CCN3CCOCC3)cc2C(=O)N([C@H](C)CO)C[C@@H]1C	-5	.	.	.	.
Cc1ccc(CNC(=O)CSc2ccc(-c3ccccn3)nn2)cc1	38	0	-8	-1	4
O=C(Nc1ccc(C(=O)N2CCOCC2)cc1)c1cnn2c(C(F)F)cc(-c3ccccc3)nc12	-4	-1	1	2	55*
CN(c1ccc(OCC(=O)OCC(=O)Nc2ccccc2F)cc1)S(=O)(=O)c1cccs1	.	0	6	0	4
CC[C@H](C)[C@H](NC(N)=O)C(=O)NCCc1ccc(OC)cc1	-1	0	-3	1	8
O=C1c2ccccc2NC(c2ccccc2O)N1O (stereo not given)	3	0	-12	4	52*
COc1cc(-c2nnc(-c3cc(-c4ccccc4)nc4ccccc34)o2)cc(OC)c1OC	3	0	3	1	56*
CCOc1ccc(NC(=S)NC23CC4CC(CC(C4)C2)C3)cc1	4	1	6	-3	-8
COc1cccc(S(=O)(=O)N[C@@H]2CC[C@H](CCn3cc(-c4ccc(F)cc4)nn3)O[C@@H]2CO)c1	21	.	.	.	.
Cc1cc(C)cc(C(=O)OCC(=O)Nc2ncccn2)c1	9	0	56*	2	10
CC1(C)Cc2c(C#N)c(N)n(-c3ccccc3)c(=S)c2CO1	6	0	-3	1	-2
Cc1ccccc1C(=O)N/N=C/c1ccc([N+](=O)[O-])s1	5	4	-7	7	-6
Cc1cc(/C=C2\C(=N)N3C(SCc4ccccc4)=NSC3=NC2=O)c(C)n1Cc1ccccc1	-4	0	93*	2	-10
CSc1ccccc1-c1nnc(NC(=O)Cc2ccccc2)o1	1	0	-20	2	20
C[C@@H]1CN([C@@H](C)CO)C(=O)Cc2cc(NC(=O)Nc3cccc4ccccc34)ccc2O[C@H]1CN(C)Cc1ccc(C(F)(F)F)cc1	-2	.	.	.	.
O=C(N/N=C/c1ccccn1)c1cc([N+](=O)[O-])cc([N+](=O)[O-])c1	61*	0	-3	13	40
CC(OC(=O)Cc1n[nH]c(=O)c2ccccc12)C(=O)Nc1cccc([N+](=O)[O-])c1 (stereo not given)	-6	0	-5	1	58*
